We go through 13 molecules from PubChem BioAssay (Tox21).

The nature of experiment [1]: qHTS assay to identify small molecule antagonists of the retinoid acid receptor (RAR) signaling pathway - cell viability counter screen (AID 1159551). Also: nearly all actives have a fitted effect of over 35% in size. The gist of the method: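 C3RL4 cells were seeded overnight at 37 C, then treated with compounds plus 1 uM (final) retinol for 6 h at 37 C. Viability was read as ATP by CellTiter-Glo luminescence after 30 min at room temperature.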
In general terms: Quantitative high-throughput screening tests each substance at several concentrations.

Experiment [2] in a line: qHTS assay to identify small molecule antagonists of the retinoic acid receptor (RAR) signaling pathway (AID 1159552; also: nearly all actives have a fitted effect of over 50% in size; also: potency is read from the fitted curve at half-maximal effect). The gist of the method:
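Luminescent RARE reporter read-out in C3RL4 cells: 6 hr co-treatment at 37 C of test compounds with retinol at 1 uM final. Cells plated overnight beforehand; luciferase reagent incubated 30 min at room temperature before reading.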

Experiment [3] is described as follows: qHTS assay to identify small molecule antagonists of the estrogen related receptor (ERR) signaling pathway from Tox21 library - cell viability counter screen (AID 1224834). Also: nearly all actives have a fitted effect of over 30% in size. Also: potency is read from the fitted curve at half-maximal effect. The gist of the method:
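ERR reporter cells were plated 6 h before compound addition, then exposed to test compounds in DMSO for 17.5 h at 37 C. Viability was read as CellTiter-Fluor fluorescence after a 30-minute incubation at 37 C.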

The target of experiment [4] is Luciferin 4-monooxygenase (Photinus pyralis) (UniProt P08659). The experiment in a line: qHTS assay to identify small molecule inhibitors of firefly luciferase (AID 1224835). Also: nearly all actives have a fitted effect of over 25% in size. Also: potency is read from the fitted curve at half-maximal effect. The gist of the method:
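Quantitative HTS format; KM concentrations of both substrates. Purified P. pyralis FLuc activity quantified from luminescence images.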

The nature of experiment [5]: qHTS assay to identify small molecule agonists of the hypoxia (HIF-1) signaling pathway - cell viability counter screen (AID 1224844; calls by dose curve; also: nearly all actives have a fitted effect of over 50% in size; also: potency is read from the fitted curve at half-maximal effect). In outline: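 HRE-bla ME-180 cells in medium with 0.5% dialyzed FBS were preincubated 5 hrs at 37C, exposed to compounds for 17 hrs, then viability was read as CellTiter-Glo luminescence after 30 min at room temperature, in the reporter wells.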

The nature of experiment [6]: qHTS assay to identify small molecule agonists of H2AX (AID 1224845; active = well fitted activation curve with a large enough effect in the signal ratio in the repeat runs, not every such curve was filed as active; the % refers to the signal ratio). The gist of the method: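 Wild-type CHO-K1 cells plated overnight, then exposed 3 hr at 37C to compounds at 15 concentrations (0.76% DMSO). Lysed, then HTRF anti-pH2AX(S139)-cryptate/anti-H2AX-d2 detection after 24 hr at room temperature; emissions 665 and 620 nm.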
Experiment [7] can be described thus: qHTS assay to identify small molecule agonists of the retinoic acid receptor (RAR) signaling pathway (AID 1159553). The gist of the method:
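C3RL4 cells carrying a RARE luciferase reporter were plated overnight at 37 C, then exposed to compounds in DMSO for 6 hr at 37 C and 5% CO2. Luminescence was read 30 min after luciferase reagent addition at room temperature.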

Experiment [8] can be described thus: qHTS assay to identify small molecule antagonists of the estrogen related receptor (ERR) signaling pathway - cell viability counter screen (AID 1224818).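 Also: series mostly up to about 46 µM; viability measured after 17.5 h of compound exposure.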 In outline: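 ERR reporter cells plated 6 h at 37 C/5% CO2, then compounds in DMSO pin-transferred and incubated 17.5 h at 37 C. Viability read as CellTiter-Fluor fluorescence after 30 min at 37 C.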
The nature of experiment [9]: qHTS assay to identify small molecule antagonists of the constitutive androstane receptor (CAR) signaling pathway - cell viability counter screen (AID 1224837). Also: nearly all actives have a fitted effect of over 45% in size. Also: potency is read from the fitted curve at half-maximal effect. In outline: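 HepG2 cells stably expressing hCAR and a CYP2B6-2.2kb reporter were plated and pre-incubated 4 hr at 37 C/5% CO2, then given compounds at 15 concentrations plus 50 nM CITCO (final). After 23 hr, viability was read by CellTiter-Fluor fluorescence.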

Experiment [10] concerns the target Nuclear receptor subfamily 1 group I member 3 (Homo sapiens) (UniProt Q14994). The experiment in a line: qHTS assay to identify small molecule agonists of the constitutive androstane receptor (CAR) signaling pathway (AID 1224839).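 Also: HepG2 cells stably carrying human CAR and a CYP2B6 luciferase reporter; series mostly up to about 92 µM; nearly all actives have a fitted effect of over 15% in size.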 In outline: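 Luminescent ONE-Glo read-out after 24 hr, 37 C exposure of double-stable HepG2-CYP2B6-hCAR reporter cells to a 15-point compound series, in the presence of 0.75 uM PK11195 (final).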

A short description of experiment [11]: qHTS assay to identify small molecule agonists of the constitutive androstane receptor (CAR) signaling pathway - cell viability counter screen (AID 1224836). Also: nearly all actives have a fitted effect of over 45% in size. Also: potency is read from the fitted curve at half-maximal effect. The gist of the method: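 Cell viability multiplexed with the CAR agonist screen: CellTiter-Fluor fluorescence after 23 hr at 37 C. HepG2-CYP2B6-hCAR cells got compounds at 15 concentrations with PK11195 at 0.75 uM final.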

A short description of experiment [12]: qHTS assay to identify small molecule antagonists of the estrogen related receptor signaling pathway with the pleiotropic PPARgamma coactivator (PGC) from Tox21 10K library - cell viability counter screen (AID 1224840; active = well fitted cell-killing curve with a large enough effect in the repeat runs, not every such curve was filed as active; also: nearly all actives have a fitted effect of over 40% in size). In outline:
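PGC/ERR cells were seeded at 2,000 cells/well and left 6 hours at 37 C/5% CO2 before pin-tool addition of compounds in DMSO. After 17.5 hours at 37 C, CellTiter-Fluor was added and fluorescence read 30 minutes later.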

Experiment [13] can be described thus: qHTS assay to identify small molecule agonists of the estrogen related receptor signaling pathway with the pleiotropic PPARgamma coactivator (PGC) from Tox21 10K library (AID 1224842). Also: nearly all actives have a fitted effect of over 15% in size. In outline:
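PGC/ERR reporter cells (NTP line) were seeded 2,000 per well, rested 6 h at 37 C/5% CO2, then pin-dosed with compounds in DMSO for 18 h at 37 C; luciferase read by One-Glo luminescence after 30 min at room temperature.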

Experiment [14] deals with Thyrotropin receptor (Homo sapiens) (UniProt P16473). The experiment in a line: qHTS assay to identify small molecule agonists of the thyroid stimulating hormone receptor (TSHR) signaling pathway (AID 1224843; calls by dose curve; also: nearly all actives have a fitted effect of over 45% in size). In outline: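 Cell line HEK293 with TSHR; density 800/well. Exposure 30 min RT. Readout HTRF cAMP (cAMP-d2/anti-cAMP-cryptate), 1 h RT before reading.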
For experiment [15], the target named is Nuclear receptor subfamily 1 group I member 3 (Homo sapiens) (UniProt Q14994). The experiment in a line: qHTS assay to identify small molecule antagonists of the constitutive androstane receptor (CAR) signaling pathway (AID 1224838). Also: nearly all actives have a fitted effect of over 40% in size. The gist of the method:
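HepG2 cells stably co-transfected with hCAR and a CYP2B6-2.2kb luciferase reporter were seeded 4 h before compound addition at 15 concentrations. Cells were stimulated with 50 nM CITCO (final) for 24 h at 37 C; luciferase luminescence was then read.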

Experiment [16] in a line: qHTS assay to identify small molecule antagonists of the estrogen related receptor signaling pathway with the pleiotropic PPARgamma coactivator (PGC) from Tox21 10K library (AID 1224841; call rule not given here; also: actives are mostly falling curves and most rising ones were filed inactive; nearly all actives have a fitted effect of over 50% in size; also: potency is read from the fitted curve at half-maximal effect). The gist of the method:
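PGC/ERR reporter cells were seeded at 2,000 cells/well and held 6 hours at 37 C/5% CO2 before pin-tool addition of compounds in DMSO. After 18 hours at 37 C, One-Glo was added and luminescence read after 30 minutes at room temperature.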

Each structure is given as a SMILES string. Records with an inconclusive call do not appear. More than one record can exist for a structure, and the calls need not agree. Calls of active or inactive are those of the source. Unless noted, calls follow the shape of the dose curve; as a rule, active = well fitted curve in the direction sought with a large enough effect in the repeat runs; inconclusive = weak or mixed curves; inactive = no such curve, though single readings can be large; an effect the other way counts as inactive or inconclusive.

Chain of Luciferin 4-monooxygenase (Photinus pyralis) (P08659 whole entry, looked up): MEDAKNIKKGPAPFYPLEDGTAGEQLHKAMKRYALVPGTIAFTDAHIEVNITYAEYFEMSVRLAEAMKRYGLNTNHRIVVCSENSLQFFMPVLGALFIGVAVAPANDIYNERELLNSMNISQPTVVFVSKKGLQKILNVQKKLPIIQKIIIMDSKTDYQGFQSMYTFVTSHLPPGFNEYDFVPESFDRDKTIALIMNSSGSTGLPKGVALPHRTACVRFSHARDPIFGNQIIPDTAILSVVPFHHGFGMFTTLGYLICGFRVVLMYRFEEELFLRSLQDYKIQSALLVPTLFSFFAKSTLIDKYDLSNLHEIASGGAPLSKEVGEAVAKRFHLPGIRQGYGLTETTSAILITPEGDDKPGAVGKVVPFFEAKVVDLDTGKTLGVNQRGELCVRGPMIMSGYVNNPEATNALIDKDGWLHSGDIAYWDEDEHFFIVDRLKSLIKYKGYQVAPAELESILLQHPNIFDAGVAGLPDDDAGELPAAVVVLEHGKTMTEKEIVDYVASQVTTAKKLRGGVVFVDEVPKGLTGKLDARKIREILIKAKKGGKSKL
Chain of Nuclear receptor subfamily 1 group I member 3 (Homo sapiens) (Q14994 whole entry, looked up): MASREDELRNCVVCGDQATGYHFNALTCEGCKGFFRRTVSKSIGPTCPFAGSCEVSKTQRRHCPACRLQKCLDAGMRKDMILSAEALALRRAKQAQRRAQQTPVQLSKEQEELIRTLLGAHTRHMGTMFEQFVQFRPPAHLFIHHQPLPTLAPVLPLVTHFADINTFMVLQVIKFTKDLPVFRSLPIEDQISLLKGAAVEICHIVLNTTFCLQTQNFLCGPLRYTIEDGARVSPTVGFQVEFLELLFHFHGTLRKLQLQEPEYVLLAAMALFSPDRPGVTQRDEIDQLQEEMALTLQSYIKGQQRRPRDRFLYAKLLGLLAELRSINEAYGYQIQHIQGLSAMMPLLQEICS
Chain of Thyrotropin receptor (Homo sapiens) (P16473 whole entry, looked up): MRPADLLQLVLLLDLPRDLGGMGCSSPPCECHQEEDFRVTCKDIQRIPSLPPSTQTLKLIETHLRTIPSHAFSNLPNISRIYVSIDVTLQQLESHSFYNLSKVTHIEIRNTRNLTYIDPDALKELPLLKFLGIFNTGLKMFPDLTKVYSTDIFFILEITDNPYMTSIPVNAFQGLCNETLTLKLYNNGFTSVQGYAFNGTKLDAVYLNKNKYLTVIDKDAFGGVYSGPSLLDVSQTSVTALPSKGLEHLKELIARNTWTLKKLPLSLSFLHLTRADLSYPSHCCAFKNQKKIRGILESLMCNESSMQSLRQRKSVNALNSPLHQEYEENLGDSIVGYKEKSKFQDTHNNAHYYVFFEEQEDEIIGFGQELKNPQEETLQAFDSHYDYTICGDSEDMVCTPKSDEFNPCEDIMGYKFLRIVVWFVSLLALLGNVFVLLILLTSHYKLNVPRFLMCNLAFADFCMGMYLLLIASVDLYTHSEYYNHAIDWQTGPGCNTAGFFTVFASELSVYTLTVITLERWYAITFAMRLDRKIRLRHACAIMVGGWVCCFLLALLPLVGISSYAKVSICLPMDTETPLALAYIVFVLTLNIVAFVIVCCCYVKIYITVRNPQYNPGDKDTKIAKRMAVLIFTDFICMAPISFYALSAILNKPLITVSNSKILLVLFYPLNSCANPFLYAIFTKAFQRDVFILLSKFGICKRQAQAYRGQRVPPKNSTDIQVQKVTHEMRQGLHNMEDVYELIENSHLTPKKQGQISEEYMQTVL

With `Oc1ccc(C2(c3ccc(O)cc3)CCCCC2)cc1`, the Potency result in [1], in [4] and in experiment [6] was “inactive” throughout. Moreover, the Potency in experiment [2] is 41 µM (active); in [3], 57.9 µM (active); in [5], 52.1 µM (active).
In the case of `CC1(C)CC/C(=C/c2ccc(Cl)cc2)C1(O)Cn1cncn1` (configuration not stated), the Potency result in experiment [1], in [7], in [4] and in [10] was “inactive” in each case. In [8], the molecule was classed as inactive. In experiment [9], the Potency was 68.2 µM (active).
Consider `Cc1cc(C)cc(OP(=O)(Oc2cc(C)cc(C)c2)Oc2cc(C)cc(C)c2)c1`, for which the Potency entry in experiment [1], in experiment [7], in [3], in experiment [4], in experiment [11] and in [9] was “inactive” in each case. Also, the Potency entry in [12], in experiment [13], in experiment [14], in experiment [5] and in experiment [6] was “inactive” in each case.
For the molecule `CCCCOP(=O)(CCCC)OCCCC`, the Potency result in [1], in experiment [2], in [4], in [11], in experiment [9] and in experiment [15] was “inactive” each time. In addition, the Potency result in experiment [12], in experiment [13], in [5] and in experiment [6] was “inactive” each time.
For `CC[C@H]1C[C@@H]2C[C@H]3c4[nH]c5ccc(OC)cc5c4CCN(C2)[C@@H]13`, the Potency result in experiment [1], in experiment [2], in [4], in [11], in [15] and in experiment [10] was “inactive” throughout. Further, in [13], the Potency result was “inactive”.
Regarding `COc1ccc([N+](=O)[O-])cc1O`, the Potency result in [1], in experiment [2], in experiment [4], in experiment [11], in experiment [12] and in [14] was “inactive” throughout. In addition, the Potency result in [5] and in experiment [6] was “inactive” throughout.
Turning to `Clc1ccc(Oc2ccccc2)cc1`, the Potency entry in experiment [1], in experiment [2], in experiment [4], in [11], in experiment [9] and in [15] was “inactive” throughout. The Potency entry in [10], in [12], in experiment [5] and in experiment [6] was “inactive” throughout.
As for `CCOP(=O)(NC(C)C)Oc1ccc(SC)c(C)c1` (configuration not stated), the Potency entry in experiment [1], in experiment [7], in experiment [5] and in experiment [6] was “inactive” in each case. Besides, the molecule was classed as inactive in experiment [8].
For the molecule `S=C(SSC(=S)N1CCCCC1)N1CCCCC1`, the Potency entry in experiment [1], in experiment [10], in [13] and in [14] was “inactive” each time. In addition, the Potency is 0.531 µM (active) in experiment [3], 1.74 µM (active) in experiment [4], 0.841 µM (active) in experiment [11] and 0.338 µM (active) in experiment [5].
Regarding `Clc1ccc(C(c2ccc(Cl)cc2)C(Cl)(Cl)Cl)cc1`, the Potency result in experiment [1], in experiment [3], in experiment [4], in experiment [11], in [9] and in experiment [12] was “inactive” throughout. In addition, the Potency entry in [13] was “inactive”. Moreover, the Potency in experiment [16] is 17.4 µM (active) and inactive; in [5] it was 24.7 µM (active).
With `C[C@]12CC[C@@H]3c4ccc(OC(=O)N(CCCl)CCCl)cc4CC[C@H]3[C@@H]1CC[C@@H]2O`, the Potency entry in [1], in experiment [3], in [4], in experiment [11], in [9] and in experiment [15] was “inactive” in each case. Besides, the Potency entry in experiment [10], in experiment [12], in [13], in experiment [14], in experiment [5] and in experiment [6] was “inactive” throughout.
For `CC(C)(O)c1cnn2c(-c3ccc(F)c(-c4c(F)cccc4C#N)c3)cnc2n1`, the Potency entry in experiment [1], in experiment [7], in experiment [4], in [11], in experiment [9] and in experiment [10] was “inactive” throughout. Besides, the Potency entry in [12], in experiment [13] and in [14] was “inactive” each time. Moreover, the Potency in experiment [5] was 54.9 µM (active).
With `CC1(C)C(/C=C(\Cl)C(F)(F)F)C1C(=O)OC(C#N)c1cccc(Oc2ccccc2)c1` (configuration not stated), the Potency entry in experiment [1], in experiment [3], in experiment [4], in [11], in experiment [9] and in [10] was “inactive” each time. In addition, the Potency result in [12], in experiment [14], in experiment [5] and in experiment [6] was “inactive” in each case.
